# GPT2 inhibitor: GPT2 alanine aminotransferase inhibition | Potency, µM (doses to about 57.7 µM), without a hit: at the top dose activity change, negative = inhibition, actives largely listed as inhibitors | Recombinant GPT2, coupled pyruvate oxidase/HRP Amplex Red fluorescence | AID 1671188 | hit rate 0.25% among 100,000 | Q8TD30; active = well fitted inhibition curve with a large enough effect; inconclusive = small, poorly fitted or top-dose-only effect; also: % is scaled to controls: 0 for no effect and ±100 for the full control effect; nearly all actives have a fitted effect of over 60% in size
#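 Inhibition is scored from Amplex Red fluorescence generated when pyruvate oxidase and HRP act on pyruvate released by GPT2. Reactions contain 10ng/uL enzyme, 250uM a-KG and 2mM L-alanine and run 30 min at room temperature.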
# hNpr1 antagonist: antagonists of human natriuretic peptide receptor Npr1; AID 1347048; hit rate 1.6% among 76,000; HEK293 hNpr1 GloSensor cGMP, ANP-stimulated luminescence; Potency, µM (top dose mostly 46.3 µM), for inactives: at the top dose activity change, negative = inhibition, actives largely listed as inhibitors; also: % is scaled to controls: 0 for no effect and ±100 for the full control effect; nearly all actives have a fitted effect of over 60% in size
#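 HEK293 cells stably expressing human Npr1 and cGMP GloSensor pGS-40F, loaded 2 h with 2% GloSensor reagent, given compound 30 min at room temperature. Luminescence read before and 20 min after 0.1 nM hNppA.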
# Npr1 antag conf: confirmation of human Npr1 natriuretic peptide receptor antagonists | shares compounds with hNpr1 antagonist | HEK293 hNpr1 cGMP GloSensor luminescence, ANP-stimulated | Potency, µM (top dose mostly 57.6 µM), for inactives: at the top dose activity change, negative = inhibition, actives largely listed as inhibitors | hit rate 76% among 1,400 | AID 1347044; also: nearly all actives have a fitted effect of over 70% in size
# NPR2 antag: hNpr2 antagonism, selectivity versus Npr1; shares compounds with hNpr1 antagonist; HEK293 hNpr2 GloSensor cGMP luminescence, CNP-stimulated; Potency, µM (highest dose often 57.6 µM), for the others: at the top dose activity change, negative = inhibition, usual class: inhibitors; hit rate 67% among 1,400; also: nearly all actives have a fitted effect of over 70% in size
# FLuc counter: inhibits firefly luciferase, false Npr1 antagonist flag. purified FLuc enzyme, luminescence, Km substrate. Potency, µM (top dose mostly 57.6 µM), for inactives: top-dose activity change, negative = inhibition, hits mostly inhibitors. hit rate 0.7% among 1,400. shares compounds with hNpr1 antagonist. AID 1347047; active = well fitted inhibition curve with a large enough effect; inconclusive = small, poorly fitted or top-dose-only effect; also: 0% is about no effect
# Target sequence (P08659 whole entry, looked up): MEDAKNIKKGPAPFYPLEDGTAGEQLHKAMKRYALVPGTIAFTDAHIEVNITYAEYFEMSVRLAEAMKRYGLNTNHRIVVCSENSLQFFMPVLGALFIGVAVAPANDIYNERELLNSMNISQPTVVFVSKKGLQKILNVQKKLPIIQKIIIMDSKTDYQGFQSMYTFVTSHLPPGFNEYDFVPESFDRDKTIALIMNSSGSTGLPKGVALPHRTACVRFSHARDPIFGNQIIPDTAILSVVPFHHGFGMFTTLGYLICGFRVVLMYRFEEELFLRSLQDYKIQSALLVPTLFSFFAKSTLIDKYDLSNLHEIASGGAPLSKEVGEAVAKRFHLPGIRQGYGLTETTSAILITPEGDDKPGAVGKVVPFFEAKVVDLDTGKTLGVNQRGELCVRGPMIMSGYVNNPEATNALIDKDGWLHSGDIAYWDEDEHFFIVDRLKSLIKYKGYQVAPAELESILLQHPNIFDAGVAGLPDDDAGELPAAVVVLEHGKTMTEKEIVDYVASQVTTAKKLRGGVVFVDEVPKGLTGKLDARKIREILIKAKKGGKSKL
# GloSensor ctrl: control cell line activity, Npr1 antagonist counter-screen; shares compounds with hNpr1 antagonist; HEK293 GloSensor cGMP, SNP-stimulated, luminescence; Potency, µM (highest dose often 57.6 µM), for inactives: at the highest dose activity change, negative = inhibition, actives largely listed as inhibitors; hit rate 69% among 1,400; AID 1347051; also: % is scaled to controls: 0 for no effect and ±100 for the full control effect; nearly all actives have a fitted effect of over 70% in size
# Starred values were filed as active, the others as inactive; i = inactive; ? = inconclusive; / = no result shown; [ ] = another dose, or the depositor's remark. The full list was thinned out, with hits kept by preference. Unless noted, calls follow the shape of the full dose curve. Potency is read from the fitted curve at half-maximal effect.
SMILES,GPT2 inhibitor,hNpr1 antagonist,others
COc1cccc(N2C(=O)NC(=NC3CCCCC3)C23CCCN(CC2CCCCC2)C3)c1 (stereo not drawn),i,/,
O=C(Nc1ccc(Cl)cc1)c1nc2c(o1)CCN(Cc1cccc(F)c1F)CC2,-3.3%[88.5 µM],3.55µM*,Npr1 antag conf=6.27µM*;NPR2 antag=9.94µM*;FLuc counter=-5.6%[86.2 µM];GloSensor ctrl=7.03µM*
Clc1ccc(C2CN(c3cc(C4CC4)ncn3)CCO2)cc1 (stereo not drawn),-27.5%,11.2µM*,Npr1 antag conf=19.3µM*;NPR2 antag=21.7µM*;FLuc counter=0.0%;GloSensor ctrl=17.2µM*
CN1Cc2nc(NCCOc3ccccc3)ccc2OCC1=O,-45.5%[88.5 µM],-22.2%[70.6 µM],
CCC(C)C(=O)NC1CCN(c2cnn(CCOC)c(=O)c2)CC1 (stereo not drawn),-9.4%,-11.9%,
COc1ncccc1CN1CCCC12Cc1ccccc1CNC2=O (stereo not drawn),i,/,
CN1C[C@H](C(=O)NCCOc2ccccc2)C[C@H]1c1cccc(C(F)(F)F)c1,-19.1%[88.5 µM],-15.9%[70.6 µM],
COCCC(=O)N1CCCC(Cc2nc(C3CCOCC3)no2)C1 (stereo not drawn),-15.1%,-17.7%,Npr1 antag conf=-6.7%;NPR2 antag=1.5%;FLuc counter=1.4%;GloSensor ctrl=1.8%
CN(Cc1ccc(N2CCCCC2)cc1)C(=O)CCC[C@H]1NC[C@@H]2C[C@H]1CN(Cc1ccccc1)C2,i,-2.2%,
COc1ccc(C(=O)N2CCC(n3cc(-c4nc(-c5ccccc5)no4)nn3)CC2)c(C)c1,4.5%,?,
COc1ccc(CCC(=O)N2CCC(Cc3nc(-c4ccc(OC)cc4)no3)CC2)cc1,i,11.2µM*,Npr1 antag conf=17.2µM*;NPR2 antag=17.2µM*;FLuc counter=-0.4%;GloSensor ctrl=12.2µM*
CCN1C(=O)C2CC3(CCN(C(=O)c4ccc(Cn5nc(C)cc5C)o4)CC3)CN2C1=O (stereo not drawn),i,/,
COc1cccc(C(=O)N2C[C@@H](COc3ccccc3)[C@H](C(N)=O)C2)c1,1.0%,1.4%,
CC(C)CNC(=O)c1cccc2c1CCN2C(=O)c1ccc(F)cc1,0.9%,-2.7%,
Cc1ccc(C(=O)N2CCC3(CC2)N=C(c2ccccc2)NO3)cc1,i,0.5%,
CCc1cccc2c(C(CC(=O)N3CCc4ccccc4C3)c3cccc4c3OCO4)c[nH]c12 (stereo not drawn),i,-9.6%,
Cc1nn2c(c1-c1ccccc1C(C)C)N(CCC(C)C)CCC2,-13.7%[88.5 µM],2.51µM*,Npr1 antag conf=1.57µM*;NPR2 antag=2.5µM*;FLuc counter=-10.2%[86.2 µM];GloSensor ctrl=1.77µM*
COc1ccc(Nc2ccnc(N3CCC(N[S+](=O)([O-])c4c(C)noc4C)CC3)n2)cc1,-2.1%,/,
O=C(NCc1ccc(F)cc1)c1cc(-c2cccc(C(F)(F)F)c2)c2cccn2n1,-13.2%,/,
O=C(NCC1CC1)c1nc2c(o1)CCN(CCCc1ccccc1)CC2,i,3.5%[70.6 µM],
COc1ccc(C(=O)N[C@H]2CO[C@H]3[C@@H]2OC[C@@H]3n2nnnc2Oc2ccc3c(c2)OCO3)cc1,-4.1%,?,
O=C(NCc1cccc(Cl)c1)c1cc(-c2ccc(F)cc2)c2nncn2n1,0.5%,/,
COc1ccc(-c2nc(C)nc3c2CN([S+](=O)([O-])c2cccc(C(F)(F)F)c2)CC3)cc1,i,/,
COc1ccc(CCC(=O)N2CCC(Oc3ccc(-c4noc(C)n4)cc3)C2)cc1 (stereo not drawn),i,-28.9%,
CCS(=O)(=O)c1ccc2oc([C@H]3CCN(Cc4cccc(Cl)c4)C3)nc2c1,i,?,Npr1 antag conf=35.3µM*;NPR2 antag=35.3µM*;FLuc counter=-4.5%[86.2 µM];GloSensor ctrl=?
CCC1(O)CCC12CCN(C(=O)Cc1cccc(F)c1)CC2 (stereo not drawn),-25.3%,/,
C=CCOC(=O)C1=C(C)N=C2SC=C(CC(=O)N3CCCC3)N2C1c1cccc(OC)c1OC (stereo not drawn),0.6%,-24.2%,
Cc1nn2c(c1-c1ccccc1-c1ccccc1)N(C(=O)Cc1ccccn1)CCC2,-7.3%[88.5 µM],-10.0%[70.6 µM],
COCCn1c(C)cc(C(=O)N2CCC3(CC2)CC(C(=O)N2CCOCC2)N(C)C3)c1C (stereo not drawn),-4.0%,/,

# Bioassay records (PubChem)
